Drawing on PubChem BioAssay (Tox21), this text covers Potency for 39 molecules.

Inconclusive results are not listed. Where a call stands in place of a potency, no number is given. The source made the active and inactive calls. The call rests on the fitted dose curve.

Sequence of Acetylcholinesterase (Homo sapiens) (P22303 whole entry, looked up): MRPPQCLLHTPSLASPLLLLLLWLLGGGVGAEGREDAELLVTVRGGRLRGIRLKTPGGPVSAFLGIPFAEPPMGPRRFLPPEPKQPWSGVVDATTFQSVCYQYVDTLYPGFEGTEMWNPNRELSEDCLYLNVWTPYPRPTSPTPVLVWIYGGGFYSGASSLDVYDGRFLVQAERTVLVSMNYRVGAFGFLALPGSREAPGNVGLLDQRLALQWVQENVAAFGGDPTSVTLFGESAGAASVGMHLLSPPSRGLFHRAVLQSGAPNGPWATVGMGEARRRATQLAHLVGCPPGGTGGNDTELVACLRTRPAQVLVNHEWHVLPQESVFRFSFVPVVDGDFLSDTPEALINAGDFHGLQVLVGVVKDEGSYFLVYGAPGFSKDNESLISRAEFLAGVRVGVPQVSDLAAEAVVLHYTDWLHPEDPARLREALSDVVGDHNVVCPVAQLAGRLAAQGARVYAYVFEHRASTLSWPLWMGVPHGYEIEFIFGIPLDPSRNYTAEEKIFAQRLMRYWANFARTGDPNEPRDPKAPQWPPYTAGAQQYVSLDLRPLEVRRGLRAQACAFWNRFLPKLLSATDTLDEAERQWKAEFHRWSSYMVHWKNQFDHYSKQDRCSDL

One assay has as its target Acetylcholinesterase (Homo sapiens) (UniProt P22303). Kind of assay: Acetylcholinesterase (AChE) small molecule antagonists: fluorescence cell-based qHTS assay (AID 1347398). Further: nearly all actives have a fitted effect of over 50% in size. Further: potency means the concentration at half of the fitted maximal effect. Conditions: SH-SY5Y cells; Potency: AChE activity; outcome: AChE activity; series mostly up to 115 µM. An outline of the steps: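 Using neuroblastoma SH-SY5Y cells as the enzyme source, test chemicals are preincubated 30 min at 37 C; AChE-driven acetylthiocholine cleavage is then quantified by thiocholine-dependent Thiolite Green fluorescence after 40 min at room temperature.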
(In qHTS, concentration-response curves come from the screen itself.)
For the molecule `OCCNCc1ccccc1`, the Potency entry is “inactive”.
With `CC(C)CCCC(C)CC=O` (stereo not drawn), the Potency entry was “inactive”.
For the molecule `COC(=O)/C=C\C(=O)O`, the Potency result is “inactive”.
Same read-out and setting: with `CC(=O)OCCc1ccccc1` the entry was “inactive”; with `CNCc1cc(F)ccc1Oc1ccc(Cl)c(Cl)c1`, “inactive”.
On the same count and under the same terms, with `COC(=O)c1cc(Cl)ccc1OC` the entry was “inactive”.
Turning to `O=[N+]([O-])c1ccc(Cl)cc1Cl`, the Potency result was “inactive”.
In the case of `C=C(C)C(=O)OCCCCCCCCCCOC(=O)C(=C)C`, the Potency entry was “inactive”.
Still for that read-out and setting: the result for `CC1OC(=O)C(C)OC1=O` (stereo not drawn) reads “inactive”; that for `Nc1nc(N)nc(-c2cc(Cl)ccc2Cl)n1`, “inactive”; that for `CCCCC/C=C\CCC=O`, “inactive”.
For the molecule `CC(C)(C)c1ccc(-c2ccc(C(C)(C)C)cc2)cc1`, the Potency result was “inactive”.
On the same count and under the same terms, the result for `CCCCCCCCCCCC(=O)[O][Sn]([CH2]CCC)([CH2]CCC)[O]C(=O)CCCCCCCCCCC` reads “inactive”; that for `CCCC(=O)OC/C=C(\C)CCC=C(C)C`, “inactive”; that for `O=C(Nc1cccc([N+](=O)[O-])c1)c1cc2ccccc2cc1O`, “inactive”.
As to `CC(CC1c2ccccc2CCc2ccccc21)CN(C)C` (stereo not drawn), the Potency entry is “inactive”.
On to `O=C(Nc1ccc(Cl)cc1)Nc1ccc(Cl)c(C(F)(F)F)c1`, for which the Potency result was “inactive”.
For `O=C(O)C(O)[C@H](O)[C@@H](O)[C@H](O)[C@H](O)CO` (stereo partly drawn), the Potency result was “inactive”.
Regarding `CCCCCc1ccco1`, the Potency entry is “inactive”.
On the same count and under the same terms, the result for `CCCCCCCCC1CCC(=O)O1` (stereo not drawn) reads “inactive”.
The same measure, in the same setting: the result for `CCCCCOc1ccccc1/C(=C\SC)n1ccnc1` reads “inactive”; that for `CC(C)=CCCC(C)O` (stereo not drawn), “inactive”; that for `Cn1cnc2ncnc(N)c21`, “inactive”.
For `CCOc1ccccc1O`, the Potency entry was “inactive”.
With `COC(=O)CC(C(C)=O)C(=O)OC` (stereo not drawn), the Potency entry is “inactive”.
For `COC(=O)CCSCCC(=O)OC`, the Potency entry is “inactive”.
For the molecule `CCO`, the Potency entry is “inactive”.
Same read-out and setting: with `Cc1c(Cl)cccc1Nc1ccccc1C(=O)O` the entry was “inactive”; with `CCCC1CCCC(=O)O1` (stereo not drawn), “inactive”; with `COC(=O)/C=C/C(C)=C\C=C\C(C)=C\C=C\C=C(C)\C=C\C=C(C)\C=C\C(=O)O`, “inactive”.
For the molecule `CCCCOC(=O)CC`, the Potency entry was “inactive”.
As to `OC[C@H]1O[C@@H](O[C@@H]2[C@@H](CO)O[C@](O)(CO)[C@H]2O)[C@H](O)[C@@H](O)[C@H]1O`, the Potency entry is “inactive”.
Consider `Cc1ccc(O)c([N+](=O)[O-])c1`, for which the Potency result was “inactive”.
With `O=C(O)Cc1ccc(OCCNC[C@H](O)c2ccccc2)cc1`, the Potency entry is “inactive”.
Take `CC(C)CCOC(=O)CC(C)C`: the Potency entry was “inactive”.
Take `CC=O`: the Potency is 26.4 µM (active).
On to `COc1c(N2CCNC(C)C2)c(F)cc2c(=O)c(C(=O)O)cn(C3CC3)c12` (stereo not drawn), for which the Potency entry was “inactive”.
In the case of `O=c1cc(-c2ccccc2)oc2ccc3ccccc3c12`, the Potency entry was “inactive”.
On the same count and under the same terms, with `CC(C)(C)c1ccc(C=O)cc1` the entry was “inactive”.

Another assay shares this target. Description: Acetylcholinesterase (AChE) small molecule antagonists: enzyme-based qHTS assay with human liver microsomes (AID 1347399). Further: nearly all actives have a fitted effect of over 60% in size. Particulars: Potency: qHTS inhibition; outcome: qHTS inhibition; series mostly up to 115 µM. An outline of the steps: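 Recombinant human AChE (50 mU/mL in the enzyme mix) and human liver microsomes (0.25 mg/mL final) were preincubated with compound and NADPH (0.25 mg/mL final) for 30 min at 37 C. Acetylthiocholine/DTNB was then added; thiocholine was read colorimetrically after 10 min at room temperature.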
Take `OCCNCc1ccccc1`: the Potency result was “inactive”.
Turning to `CC(C)CCCC(C)CC=O` (stereo not drawn), the Potency entry is “inactive”.
On the same count and under the same terms, the result for `COC(=O)/C=C\C(=O)O` reads “inactive”; that for `CC(=O)OCCc1ccccc1`, “inactive”.
As for `CNCc1cc(F)ccc1Oc1ccc(Cl)c(Cl)c1`, the Potency entry was “inactive”.
For `COC(=O)c1cc(Cl)ccc1OC`, the Potency result was “inactive”.
The same measure, in the same setting: the result for `O=[N+]([O-])c1ccc(Cl)cc1Cl` reads “inactive”.
`C=C(C)C(=O)OCCCCCCCCCCOC(=O)C(=C)C`: the Potency entry was “inactive”.
Turning to `CC1OC(=O)C(C)OC1=O` (stereo not drawn), the Potency result was “inactive”.
Same read-out and setting: with `Nc1nc(N)nc(-c2cc(Cl)ccc2Cl)n1` the entry was “inactive”; with `CCCCC/C=C\CCC=O`, “inactive”.
As for `CC(C)(C)c1ccc(-c2ccc(C(C)(C)C)cc2)cc1`, the Potency result is “inactive”.
On to `CCCCCCCCCCCC(=O)[O][Sn]([CH2]CCC)([CH2]CCC)[O]C(=O)CCCCCCCCCCC`, for which the Potency result was “inactive”.
Take `CCCC(=O)OC/C=C(\C)CCC=C(C)C`: the Potency result is “inactive”.
The same measure, in the same setting: the result for `O=C(Nc1cccc([N+](=O)[O-])c1)c1cc2ccccc2cc1O` reads “inactive”; that for `CC(CC1c2ccccc2CCc2ccccc21)CN(C)C` (stereo not drawn), “inactive”; that for `O=C(Nc1ccc(Cl)cc1)Nc1ccc(Cl)c(C(F)(F)F)c1`, “inactive”.
Take `O=C(O)C(O)[C@H](O)[C@@H](O)[C@H](O)[C@H](O)CO` (stereo partly drawn): the Potency entry is “inactive”.
Same read-out and setting: the result for `CCCCCc1ccco1` reads “inactive”; that for `CCCCCCCCC1CCC(=O)O1` (stereo not drawn), “inactive”.
Still for that read-out and setting: with `CCCCCOc1ccccc1/C(=C\SC)n1ccnc1` the entry was “inactive”; with `CC(C)=CCCC(C)O` (stereo not drawn), “inactive”; with `Cn1cnc2ncnc(N)c21`, “inactive”.
As to `CCOc1ccccc1O`, the Potency result was “inactive”.
In the case of `COC(=O)CC(C(C)=O)C(=O)OC` (stereo not drawn), the Potency entry was “inactive”.
Consider `COC(=O)CCSCCC(=O)OC`, for which the Potency entry was “inactive”.
Take `CCO`: the Potency entry was “inactive”.
Regarding `Cc1c(Cl)cccc1Nc1ccccc1C(=O)O`, the Potency entry is “inactive”.
In the case of `CCCC1CCCC(=O)O1` (stereo not drawn), the Potency entry is “inactive”.
Regarding `COC(=O)/C=C/C(C)=C\C=C\C(C)=C\C=C\C=C(C)\C=C\C=C(C)\C=C\C(=O)O`, the Potency result is “inactive”.
`CCCCOC(=O)CC`: the Potency entry was “inactive”.
For `OC[C@H]1O[C@@H](O[C@@H]2[C@@H](CO)O[C@](O)(CO)[C@H]2O)[C@H](O)[C@@H](O)[C@H]1O`, the Potency entry is “inactive”.
In the case of `Cc1ccc(O)c([N+](=O)[O-])c1`, the Potency entry was “inactive”.
With `O=C(O)Cc1ccc(OCCNC[C@H](O)c2ccccc2)cc1`, the Potency result was “inactive”.
As for `CC(C)CCOC(=O)CC(C)C`, the Potency result was “inactive”.
The same measure, in the same setting: the result for `CC=O` reads “inactive”.
Still for that read-out and setting: the result for `COc1c(N2CCNC(C)C2)c(F)cc2c(=O)c(C(=O)O)cn(C3CC3)c12` (stereo not drawn) reads “inactive”; that for `O=c1cc(-c2ccccc2)oc2ccc3ccccc3c12`, “inactive”; that for `CC(C)(C)c1ccc(C=O)cc1`, “inactive”.
